{"source": "ChEMBL document CHEMBL1201862", "about": "“PubChem BioAssay data set” (2004)", "note": "Screen size: about 400,000 compounds; about 2,100 (0.53%) were called active. Not shown: some 14% with an inconclusive outcome. No rule for the calls is given here. Only a selection was taken, and actives are over-represented in it overall."}
{"biological_target": "Ataxin-2 (Homo sapiens) (UniProt Q99700)", "sequence (Q99700 whole entry)": "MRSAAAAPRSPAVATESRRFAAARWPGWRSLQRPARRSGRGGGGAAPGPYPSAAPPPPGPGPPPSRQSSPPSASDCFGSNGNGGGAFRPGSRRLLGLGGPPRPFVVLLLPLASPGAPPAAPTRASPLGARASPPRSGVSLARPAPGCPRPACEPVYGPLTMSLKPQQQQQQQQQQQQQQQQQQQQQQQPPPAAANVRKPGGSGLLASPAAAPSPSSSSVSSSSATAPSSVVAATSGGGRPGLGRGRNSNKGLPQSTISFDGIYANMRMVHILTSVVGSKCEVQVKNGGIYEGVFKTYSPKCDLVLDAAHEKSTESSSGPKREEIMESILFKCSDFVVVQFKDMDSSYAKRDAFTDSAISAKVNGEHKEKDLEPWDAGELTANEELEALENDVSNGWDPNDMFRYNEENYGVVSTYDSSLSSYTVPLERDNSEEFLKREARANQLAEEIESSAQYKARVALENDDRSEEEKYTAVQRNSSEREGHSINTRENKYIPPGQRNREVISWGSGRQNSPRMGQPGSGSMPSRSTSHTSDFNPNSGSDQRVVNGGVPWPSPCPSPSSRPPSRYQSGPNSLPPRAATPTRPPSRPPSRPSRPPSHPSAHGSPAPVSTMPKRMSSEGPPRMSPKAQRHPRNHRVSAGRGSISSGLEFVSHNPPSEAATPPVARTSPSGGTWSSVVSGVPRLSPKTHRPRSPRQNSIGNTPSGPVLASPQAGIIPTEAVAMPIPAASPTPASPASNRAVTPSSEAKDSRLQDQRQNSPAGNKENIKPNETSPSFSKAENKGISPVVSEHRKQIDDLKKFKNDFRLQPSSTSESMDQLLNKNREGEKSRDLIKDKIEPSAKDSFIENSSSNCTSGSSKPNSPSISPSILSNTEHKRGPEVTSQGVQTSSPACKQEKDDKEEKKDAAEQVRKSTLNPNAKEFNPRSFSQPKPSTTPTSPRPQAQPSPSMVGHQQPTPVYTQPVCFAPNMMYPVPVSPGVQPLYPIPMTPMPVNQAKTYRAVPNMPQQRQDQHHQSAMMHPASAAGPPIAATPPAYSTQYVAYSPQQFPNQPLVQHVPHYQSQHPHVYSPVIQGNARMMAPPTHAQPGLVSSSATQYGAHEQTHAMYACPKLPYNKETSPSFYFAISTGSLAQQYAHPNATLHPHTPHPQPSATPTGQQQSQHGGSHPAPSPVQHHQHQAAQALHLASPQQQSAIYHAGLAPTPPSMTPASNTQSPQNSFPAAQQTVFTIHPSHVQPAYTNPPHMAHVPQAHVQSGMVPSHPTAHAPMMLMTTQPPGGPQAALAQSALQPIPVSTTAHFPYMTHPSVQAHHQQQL", "experiment": "qHTS for Inhibitors of ATXN expression.", "format": "functional"}
{"compound": "Cc1ccccc1C(=O)OC1CCN(C)CC1", "Potency": "inactive"}
{"compound": "COc1ccc(-c2nc(NC(=O)c3ccc(OCC(=O)N4CCOCC4)c(OC)c3)sc2C)cc1", "Potency": "15.8 µM (active)"}
{"compound": "O=C(NCCCn1ccnc1)c1ccc(-c2ccccc2)cc1", "Potency": "inactive"}
{"compound": "COc1cc(OC)c(NC(=O)C(C)n2nc(-c3ccc(C)c(C)c3)ccc2=O)cc1Cl", "note": "(stereo unspecified)", "Potency": "35.5 µM (active)"}
{"compound": "CC(c1ccon1)N(C)C(=O)c1cnn(-c2ncc3c(n2)-c2ccccc2CC3)c1C1CC1", "note": "(stereo unspecified)", "Potency": "inactive"}
{"compound": "CNC(=S)N/N=C/c1c2ccccc2c(Cl)c2ccccc12", "Potency": "inactive"}
{"compound": "COc1ccc(S(=O)(=O)N2CCCC(C(=O)NCCCn3ccnc3)C2)cc1OC", "note": "(stereo unspecified)", "Potency": "inactive"}
{"compound": "O=C1OCCN1C(=O)[C@H]1[C@H](c2ccccc2)C(c2ccc(F)cc2)=NN1c1ccccc1", "Potency": "inactive"}
{"compound": "CN(C)c1ccc(/C=C2\\CCCc3c2nc2ccccc2c3C(=O)O)cc1", "Potency": "inactive"}
{"compound": "CC(C)CCN1C(=O)c2cccc3c(N)ccc(c23)C1=O", "Potency": "inactive"}
{"compound": "O=C(CNC(=O)c1ccc(Cl)cc1)Nc1ccccc1C(F)(F)F", "Potency": "inactive"}
{"compound": "CCOC(=O)CS(=O)(=O)c1nc(-c2ccc(F)cc2)cc(C(F)(F)F)n1", "Potency": "31.6 µM (active)"}
{"compound": "O=C(O)/C=C/c1nc(-c2ccccc2)n2ccccc12", "Potency": "inactive"}
{"compound": "CC(=O)Nc1cc(-c2ccc(N3CCN(C)CC3)cc2)cn2c(-c3ccc(F)cc3)cnc12", "Potency": "35.5 µM (active)"}
{"compound": "Nc1ccc(-c2c3ccccc3nc3ccccc23)cc1", "Potency": "inactive"}
{"compound": "COc1cc(C(=S)N2CCOCC2)ccc1OC(=O)c1ccc(Br)cc1", "Potency": "inactive"}
{"compound": "COc1cc(NC(=O)c2oc3ccccc3c2C)ccc1NC(=O)c1ccco1", "Potency": "inactive"}
{"compound": "C#CCOc1c(Cl)cc(C2C3=C(CCCC3=O)N(CC(=O)O)C3=C2C(=O)CCC3)cc1OC", "Potency": "inactive"}
{"compound": "CCCCCc1cc(=O)oc2c(C(CCN3CCCC(C)C3)c3ccc(N(C)C)cc3)c(OC)cc(OC)c12", "note": "(stereo unspecified)", "Potency": "22.4 µM (active)"}
{"compound": "CCOC(=O)c1c(C)[nH]c(C(=O)COC(=O)CCNS(=O)(=O)c2ccc(NC(C)=O)cc2)c1C", "Potency": "inactive"}
{"compound": "CC(=O)Nc1ccc2nc3ccccc3nc2c1", "Potency": "inactive"}
{"compound": "Nc1c(C(=O)Nc2ccc(Cl)cc2F)sc2nc(-c3cccs3)ccc12", "Potency": "inactive"}
{"compound": "COc1cc(N2N=C(c3ccccc3)CC2c2ccccc2)c(C=O)cc1C=O", "note": "(stereo unspecified)", "Potency": "inactive"}
{"compound": "CCc1nc2ccc(C(=O)NCc3ccccc3OC)cn2c1N(C)Cc1ccc(OC)cc1", "Potency": "17.8 µM (active)"}
{"compound": "Cc1cc(C)n(CCC(=O)Nc2cccc(F)c2)n1", "Potency": "inactive"}
{"compound": "COc1ccc(CNC(=O)COC(=O)c2ccc(C)c(S(=O)(=O)N3CCOCC3)c2)cc1OC", "Potency": "inactive"}
{"compound": "COc1ccc(C(c2c(O)ccc3ccccc23)N2CCOCC2)c(OC)c1", "note": "(stereo unspecified)", "Potency": "15.8 µM (active)"}
{"compound": "COc1cc(C(=O)N/N=C/c2sc(N3CCOCC3)nc2-c2ccccc2)cc(OC)c1OC", "Potency": "inactive"}
{"compound": "CCOC(=O)C1CCN(Cc2ccc3ccccc3c2)CC1", "Potency": "inactive"}
{"compound": "Cc1[nH]n(-c2ccccc2)c(=O)c1N=Nc1c(O)cc(S(=O)(=O)N(C)C)c2ccccc12", "Potency": "4.47 µM (active)"}
{"compound": "COc1cc(C=C2C(=O)C=CC2=O)ccc1O", "Potency": "14.1 µM (active)"}
